Experimental data reported in PubChem BioAssay.
Active and inactive are the calls of the source.

What was measured:
[1] = binders of probe aFSTL3 on microarray, primary screen, stem cell growth factor project, biochemical, small-molecule microarray, fluorescence 635/667 (AID 1064); details: higher = more signal;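 note: measures binding of the biotinylated anti-FSTL3 antibody to printed compounds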
[2] = binders from COS7 lysate, DM2A8 probe, primary screen, torsin A project, cell lysate, small-molecule microarray, fluorescence 635/667 (AID 1065); details: higher = more signal, COS7 lysate expressing mutant human TOR1A
[3] = binders of probe aFGF2 on microarray, primary screen, stem cell growth factor project, biochemical, small-molecule microarray, fluorescence 635/667 (AID 1067); details: higher = more signal;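 note: measures binding of biotinylated aFGF2 protein to printed compounds on slides; z-score merges feature fluorescence and signal-to-noise across triplicate slides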
[4] = binders of probe aFGF10 on microarray, primary screen, stem cell growth factor project, biochemical, small-molecule microarray, fluorescence 635/667 (AID 1071); details: higher = more signal;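 note: score merges 667 nm spot intensity and signal to noise from triplicate slides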
[5] = molecular target: Neurogenic locus notch homolog protein 2 (Homo sapiens) (UniProt Q04721); assay: Notch2 binders on small-molecule microarrays, primary screen, biochemical, small-molecule microarray, 635 nm fluorescence, stem cell growth factors (AID 1073); details: Notch2 binding, higher = more signal
[6] = molecular target: Pro-neuregulin-1, membrane-bound isoform (Homo sapiens) (UniProt Q02297); assay: NRG1 binders on small-molecule microarrays, primary screen, psychiatric disease protein project, biochemical, small-molecule microarray, fluorescence 635/667 (AID 1075); details: NRG1 binding, 635 nm fluorescence, higher = more signal;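 note: score combines 667 nm spot fluorescence with signal to noise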
Pro-neuregulin-1, membrane-bound isoform (Homo sapiens), sequence (Q02297 whole entry, looked up, the tested form may be a part, canonical isoform): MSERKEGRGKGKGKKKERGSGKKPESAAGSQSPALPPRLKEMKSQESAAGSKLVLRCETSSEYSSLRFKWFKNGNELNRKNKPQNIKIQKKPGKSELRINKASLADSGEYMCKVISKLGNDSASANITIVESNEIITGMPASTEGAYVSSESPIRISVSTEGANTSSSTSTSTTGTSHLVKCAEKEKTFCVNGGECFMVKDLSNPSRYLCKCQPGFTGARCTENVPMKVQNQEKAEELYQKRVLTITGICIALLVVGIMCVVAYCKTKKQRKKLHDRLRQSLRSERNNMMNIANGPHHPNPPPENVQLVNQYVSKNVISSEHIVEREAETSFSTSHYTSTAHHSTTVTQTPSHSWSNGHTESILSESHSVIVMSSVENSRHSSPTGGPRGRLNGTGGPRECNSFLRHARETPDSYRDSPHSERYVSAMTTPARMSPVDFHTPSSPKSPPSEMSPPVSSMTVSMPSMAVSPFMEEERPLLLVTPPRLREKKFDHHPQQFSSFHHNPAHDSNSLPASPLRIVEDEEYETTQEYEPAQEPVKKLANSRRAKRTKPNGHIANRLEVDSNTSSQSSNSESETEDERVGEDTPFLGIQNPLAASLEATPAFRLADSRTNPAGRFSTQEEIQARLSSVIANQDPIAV

[7] = system: Neuregulin-1 EGF-like domain; assay: binders of neuregulin-1 EGF-like domain, primary screen, biochemical, small-molecule microarray, 635 nm fluorescence (AID 1081); details: small-molecule microarray binding, higher = more signal;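 note: binding of the protein to compounds printed on small-molecule microarray slides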
[8] = FRG1 promoter luciferase signal modulators, primary screen, FRG1 inhibition for FSHD, cell-based, C2C12 myotubes, firefly/Renilla luciferase, luminescence (AID 1084); details: higher = more signal, called active from +8 up or from −8 down
[9] = binders of probe aFST on microarray, primary screen, stem cell growth factor project, biochemical, small-molecule microarray, fluorescence 635/667 (AID 1086); details: higher = more signal;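 note: score merges 667 nm fluorescence with signal-to-noise of each printed compound spot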
[10] = binders of probe aHhip on microarray, primary screen, stem cell growth factor project, biochemical, small-molecule microarray, fluorescence 635/667 (AID 1087); details: higher = more signal;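 note: score merges spot fluorescence at 667nm with spot signal to noise ratio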
[11] = system: PRMT1 (protein arginine N-methyltransferase 1); assay: PRMT1 binders on small-molecule microarrays, primary screen, biochemical, small-molecule microarray, 635 nm fluorescence (AID 1088); details: small-molecule microarray binding, higher = more signal;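 note: binding of Prmt1 protein to compounds spotted on small-molecule microarray slides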
[12] = yeast growth modulation, basal conditions, primary screen, YJM789 clinical isolate, OD600, 24 h (AID 1089);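 note: growth of clinical yeast isolate S. cerevisiae YJM 789 seeded 1000 cells per well; test concentration not given here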; details: S. cerevisiae YJM789 growth, higher = more signal, called active from +8 up or from −8 down
[13] = fission yeast growth modulation, primary screen, strain 972, OD600, 24 h, no modulator (AID 1090);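 note: basal condition with compound alone and no growth modifier present; test concentration not given here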; details: S. pombe 972 growth, higher = more signal, called active from +8 up or from −8 down
[14] = S. cerevisiae growth modulation with rapamycin, primary screen, strain BY4716, OD600, 96 h (AID 1091); details: higher = more signal, called active from +8 up or from −8 down; note: test concentration not given here
[15] = molecular target: Torsin-1A-interacting protein 2 (Homo sapiens) (UniProt Q8NFQ8); assay: LULL1 binders on small-molecule microarray, primary screen, cell lysate, human LULL1 lysate, 635/667 nm fluorescence (AID 1092); details: hLULL1 lysate binding, 635 nm fluorescence, higher = more signal;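 note: probe is lysate of COS7 cells overexpressing human LULL1; score merges per-feature 667 nm fluorescence with signal-to-noise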
Torsin-1A-interacting protein 2 (Homo sapiens), sequence (Q8NFQ8 whole entry, looked up): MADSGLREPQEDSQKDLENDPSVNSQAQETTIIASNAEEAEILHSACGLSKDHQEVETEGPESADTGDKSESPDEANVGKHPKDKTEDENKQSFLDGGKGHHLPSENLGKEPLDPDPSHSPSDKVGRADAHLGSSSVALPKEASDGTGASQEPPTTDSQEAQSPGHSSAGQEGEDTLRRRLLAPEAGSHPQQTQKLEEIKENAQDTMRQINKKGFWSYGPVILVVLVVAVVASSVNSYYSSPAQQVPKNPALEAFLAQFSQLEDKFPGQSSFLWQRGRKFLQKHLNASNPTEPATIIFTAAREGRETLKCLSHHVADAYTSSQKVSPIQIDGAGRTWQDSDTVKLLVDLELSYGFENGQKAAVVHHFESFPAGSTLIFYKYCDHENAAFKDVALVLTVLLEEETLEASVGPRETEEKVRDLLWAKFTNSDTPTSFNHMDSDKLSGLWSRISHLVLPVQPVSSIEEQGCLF

[16] = E. coli growth modulation, two-sided OD650, primary screen, E. coli filamentation project, strain DRC41, 24 h (AID 1093); details: OD650, 24 h, higher = more signal, called active from +8 up or from −8 down;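 note: MC1000 strain lacking acrAB efflux and sulA so SOS filamentation is blocked; test concentration not given here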
[17] = small-molecule microarray binders of probe aLefty2, primary screen, biochemical, biotinylated probe, 635/667 nm fluorescence (AID 1094); details: higher = more signal;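 note: score merges spot fluorescence near 667 nm with spot signal-to-noise ratio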
[18] = system: Noggin (protein binding on small-molecule microarray); assay: Noggin binders on small-molecule microarray, primary screen, biochemical, 635/667 nm fluorescence (AID 1095); details: 635 nm fluorescence, higher = more signal;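 note: score merges 667 nm feature fluorescence with signal to noise over triplicate slides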
[19] = molecular target: Neurogenic locus notch homolog protein 3 (Homo sapiens) (UniProt Q9UM47); assay: NOTCH3 binders on small-molecule microarray, primary screen, biochemical, 635/667 nm fluorescence (AID 1096); details: NOTCH3 binding, 635 nm fluorescence, higher = more signal
Neurogenic locus notch homolog protein 3 (Homo sapiens), sequence (Q9UM47 whole entry, looked up): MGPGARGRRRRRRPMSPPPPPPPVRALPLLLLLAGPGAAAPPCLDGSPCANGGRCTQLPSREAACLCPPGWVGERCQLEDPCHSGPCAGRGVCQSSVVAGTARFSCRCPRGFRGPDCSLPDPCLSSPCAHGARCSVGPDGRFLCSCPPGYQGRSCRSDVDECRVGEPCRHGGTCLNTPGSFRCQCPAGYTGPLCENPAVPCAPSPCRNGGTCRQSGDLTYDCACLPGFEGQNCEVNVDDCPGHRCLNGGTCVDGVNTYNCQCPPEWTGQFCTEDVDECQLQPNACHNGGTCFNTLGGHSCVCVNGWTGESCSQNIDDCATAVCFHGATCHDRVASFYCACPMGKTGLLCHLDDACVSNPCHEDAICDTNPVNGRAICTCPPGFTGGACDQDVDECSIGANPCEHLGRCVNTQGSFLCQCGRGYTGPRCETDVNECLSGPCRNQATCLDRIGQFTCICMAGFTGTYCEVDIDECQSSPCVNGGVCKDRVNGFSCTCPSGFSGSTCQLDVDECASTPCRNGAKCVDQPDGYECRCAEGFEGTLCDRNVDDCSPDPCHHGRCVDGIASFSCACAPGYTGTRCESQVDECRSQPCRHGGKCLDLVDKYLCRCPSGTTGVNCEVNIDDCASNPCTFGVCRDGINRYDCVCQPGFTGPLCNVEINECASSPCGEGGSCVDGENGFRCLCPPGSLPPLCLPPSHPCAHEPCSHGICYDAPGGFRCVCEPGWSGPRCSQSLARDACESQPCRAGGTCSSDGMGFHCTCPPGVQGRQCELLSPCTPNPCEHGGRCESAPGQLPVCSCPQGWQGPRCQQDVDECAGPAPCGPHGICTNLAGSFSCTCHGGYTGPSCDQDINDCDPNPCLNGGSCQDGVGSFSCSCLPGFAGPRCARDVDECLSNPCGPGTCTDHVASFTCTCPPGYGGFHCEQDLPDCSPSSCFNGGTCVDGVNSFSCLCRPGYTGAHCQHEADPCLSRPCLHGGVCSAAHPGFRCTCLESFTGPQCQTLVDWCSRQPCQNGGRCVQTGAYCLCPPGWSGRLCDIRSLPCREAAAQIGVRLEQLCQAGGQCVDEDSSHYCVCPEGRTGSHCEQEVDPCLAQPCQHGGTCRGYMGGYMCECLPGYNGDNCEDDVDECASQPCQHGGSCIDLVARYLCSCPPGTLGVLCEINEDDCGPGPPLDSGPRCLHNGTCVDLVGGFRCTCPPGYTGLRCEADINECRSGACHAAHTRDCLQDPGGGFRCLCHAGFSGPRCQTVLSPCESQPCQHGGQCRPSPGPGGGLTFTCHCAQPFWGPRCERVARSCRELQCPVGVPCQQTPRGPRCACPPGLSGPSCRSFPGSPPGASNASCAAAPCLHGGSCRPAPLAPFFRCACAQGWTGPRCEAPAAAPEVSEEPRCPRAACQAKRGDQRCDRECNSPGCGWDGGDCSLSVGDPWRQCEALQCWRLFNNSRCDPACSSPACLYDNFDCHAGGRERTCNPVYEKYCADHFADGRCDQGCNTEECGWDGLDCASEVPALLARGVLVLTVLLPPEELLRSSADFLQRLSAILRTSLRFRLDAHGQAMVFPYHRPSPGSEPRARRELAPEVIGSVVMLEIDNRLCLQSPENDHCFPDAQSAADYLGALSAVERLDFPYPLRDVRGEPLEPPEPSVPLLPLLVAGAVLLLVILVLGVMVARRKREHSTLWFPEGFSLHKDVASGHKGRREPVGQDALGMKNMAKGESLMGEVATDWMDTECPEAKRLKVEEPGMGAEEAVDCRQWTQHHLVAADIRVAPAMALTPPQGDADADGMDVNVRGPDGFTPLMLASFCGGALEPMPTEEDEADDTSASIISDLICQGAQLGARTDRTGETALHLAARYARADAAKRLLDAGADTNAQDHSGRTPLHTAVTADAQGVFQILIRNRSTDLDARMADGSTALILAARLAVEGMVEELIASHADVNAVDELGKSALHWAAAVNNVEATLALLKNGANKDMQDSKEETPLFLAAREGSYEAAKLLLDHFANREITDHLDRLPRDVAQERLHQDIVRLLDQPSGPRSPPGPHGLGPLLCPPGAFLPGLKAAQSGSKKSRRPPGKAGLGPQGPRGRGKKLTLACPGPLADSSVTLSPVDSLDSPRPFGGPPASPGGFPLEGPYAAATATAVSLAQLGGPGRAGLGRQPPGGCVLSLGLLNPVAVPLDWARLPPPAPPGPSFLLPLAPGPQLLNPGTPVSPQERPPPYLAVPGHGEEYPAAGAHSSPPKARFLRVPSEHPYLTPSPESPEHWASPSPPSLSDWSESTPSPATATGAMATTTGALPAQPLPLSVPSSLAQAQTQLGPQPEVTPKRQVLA

[20] = small-molecule microarray binders of probe aEGFR, primary screen, biochemical, biotinylated probe, 635/667 nm fluorescence (AID 1097); details: higher = more signal;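 note: probe is a biotinylated anti-EGFR antibody binding compounds printed on slides; score combines fluorescence near 667 nm and signal to noise of each spot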

Structure (SMILES)	composite z-score [1]	composite z-score [2]	composite z-score [3]	composite z-score [4]	composite z-score [5]	composite z-score [6]	composite z-score [7]	z-score [8]	composite z-score [9]	composite z-score [10]	composite z-score [11]	z-score [12]	z-score [13]	z-score [14]	composite z-score [15]	z-score [16]	composite z-score [17]	composite z-score [18]	composite z-score [19]	composite z-score [20]
O=C1[C@@]23C=C(Br)[C@H](C[C@@H]2COC3)[C@]12CO2	-0.199	-0.582	-0.12	-0.536	-1.71	-0.279	-1.15	0.126 (inactive)	-0.541	-0.0065	-1.63	-0.241 (inactive)	-9 (active)	0.403 (inactive)	0.246	-0.366 (inactive)	-0.14	-1.31	-1.5	-0.272
CCCCC(=C=CC[C@H](O)c1cccc(OCCO)c1)C[C@H](O)c1ccccn1	-0.37	0.0714	-0.112	0.528	-0.202	0.163	0.719	-0.692 (inactive)	-0.157	-0.236	0.483	-1.2 (inactive)	-1.12 (inactive)	-1.68 (inactive)	-0.639	1.34 (inactive)	-0.165	0.395	-0.153	-0.13
COC(=O)c1c2oc(c1C(=O)OC)C(=O)NC1(CCCCC1)c1cn(nn1)C[C@H](Cc1ccccc1)NC(=O)N[C@H](CO)CC2	-0.414	-0.0111	-0.13	0.117	0.531	1.49	1.11	-0.553 (inactive)	-0.224	0.0373	1.27	0.517 (inactive)	0.718 (inactive)	-0.466 (inactive)	2.86	1.52 (inactive)	-0.186	0.322	0.705	-0.171
CC[C@@H]1C=C(C(=O)O)[C@H](c2ccc(C)cc2)N1S(=O)(=O)c1ccc(C)cc1	-0.139	0.719	-0.0246	-0.256	1.1	0.929	1.29	-0.143 (inactive)	0.593	0.126	0.805	-1.23 (inactive)	0.992 (inactive)	-0.564 (inactive)	2.9	-0.552 (inactive)	-0.0654	0.634	0.939	-0.0557
CC(CO)N1C(=O)[C@@H]2C3C(=O)OCCC/C=C\[C@H]3OC23C=CCN(CCN2CCOCC2)C(=O)[C@@H]13 (stereo not given in full)	-0.547	0.163	-0.139	0.38	-0.59	-0.31	0.47	-0.55 (inactive)	-0.28	-0.212	0.871	-0.321 (inactive)	-0.802 (inactive)	-0.215 (inactive)	-0.675	-0.19 (inactive)	-0.207	-0.0152	0.159	-0.187
COC(=O)[C@@]1(Cc2ccc(OC)cc2)[C@H]2c3cc(C(=O)N(C)C)n(Cc4ccc(C(F)(F)F)nc4)c3C[C@H]2CN1C(=O)c1ccccc1	0.125	0.114	0.0343	0.459	1.53	1.34	1.01	0.515 (inactive)	0.597	-0.0237	-1.54	0.643 (inactive)	1.7 (inactive)	0.473 (inactive)	2.17	0.379 (inactive)	0.498	0.243	-0.055	0.338
CO[C@H]1O[C@H](CO)[C@@H](OC(=O)Nc2ccc(Br)cc2)[C@@H]2OC(=O)[C@H](Cc3cccc(Br)c3)C/C=C/C[C@@H](Cc3cccc(Br)c3)C(=O)O[C@@H]12	-0.0675	-0.0034	-0.135	0.0489	0.0333	0.72	1.05	1.3 (inactive)	0.388	0.315	0.0859	-0.163 (inactive)	-2.81 (inactive)	30.3 (active)	0.763	1.26 (inactive)	-0.112	0.594	0.911	-0.0828
O=C1NC(=O)C2C1C=CC(C(O)c1ccc(-c3ccccc3)s1)N2Nc1ccc(Cl)cc1Cl (stereo not given)	0.0065	0.285	0.107	0.297	1.21	1.48	0.706	2.38 (inactive)	1.16	-0.0645	0.193	-0.863 (inactive)	-1.76 (inactive)	1.58 (inactive)	3.07	-1.25 (inactive)	0.214	0.23	0.983	-0.106
COc1cc(OC)c(C(O)C2C=CC3C(=O)NC(=O)C3N2Nc2ccccn2)cc1Br (stereo not given)	0.159	0.56	-0.0494	0.561	1.24	1.48	1.44	1.21 (inactive)	0.0594	-0.141	1.49	-0.0137 (inactive)	-0.289 (inactive)	0.204 (inactive)	0.645	-0.564 (inactive)	0.0917	0.458	0.716	0.131
C[N+](C)(C)CCCCCCNC(=O)[C@H]1C[C@H]2C(=O)N[C@@H](Cc3ccccc3)C(=O)N2[C@H]1c1cccc(OCCO)c1	-0.429	0.652	-0.0266	0.293	0.357	0.318	1.31	3.64 (inactive)	-0.0975	-0.0645	1.15	-0.776 (inactive)	0.703 (inactive)	-0.282 (inactive)	3.05	-0.0145 (inactive)	0.0028	1.13	0.953	-0.0152
CCOc1ccc(N2C(=O)CSC2c2cccc([N+](=O)[O-])c2)cc1 (stereo not given)	-0.368	-0.113	0.0525	0.839	1.22	1.64	1.29	0.541 (inactive)	0.569	-0.199	0.971	0.493 (inactive)	0.527 (inactive)	0.712 (inactive)	1.63	1.01 (inactive)	-0.0555	0.154	0.699	-0.0697
C=C(CCCC)/C(=C/C[C@@H](OC(C)=O)c1ccccc1OCCO)c1cc(C(=O)OC)ccc1OC	0.0248	-0.0044	-0.0996	0.187	-0.659	-0.0693	-0.0487	0.549 (inactive)	-0.38	-0.271	0.252	1.03 (inactive)	0.404 (inactive)	-0.358 (inactive)	0.615	0.531 (inactive)	-0.12	0.0643	-0.218	-0.185
COc1ccc(CCNC(=O)[C@@]2(c3ccc([N+](=O)[O-])cc3)CC(=O)N(CC34CC5CC(CC(C5)C3)C4)[C@@H]2c2ccc(CO)cc2I)cc1	-0.235	1	0.0569	0.377	0.6	1.09	1.2	-1.64 (inactive)	-0.0217	-0.446	1.54	0.484 (inactive)	0.369 (inactive)	6.17 (inactive)	2.83	0.376 (inactive)	-0.387	1.52	1.1	-0.151
COc1ccc(C#Cc2ccc3c(c2)[C@]2(C(=O)N3)[C@H](c3ccc(O)cc3)N3[C@H](c4ccccc4)[C@H](c4ccccc4)OC(=O)[C@H]3[C@@H]2C(=O)N2CCc3cc(OC)c(OC)cc3C2)cc1	-0.284	0.0877	0.0106	0.355	0.84	1.32	1.26	1.46 (inactive)	0.464	0.0505	1.54	1.74 (inactive)	0.921 (inactive)	1.93 (inactive)	3.04	-0.0389 (inactive)	-0.189	1.68	1.07	-0.0381
O=C1C2C=CC(C(O)COCc3ccccc3)N(Nc3ccc([N+](=O)[O-])cc3)C2C(=O)N1c1ccccc1 (stereo not given)	0.0903	-0.58	-0.0004	1.14	1.57	0.661	1.32	0.123 (inactive)	1.44	-0.145	1.46	-0.464 (inactive)	1.12 (inactive)	2.16 (inactive)	2.83	0.547 (inactive)	0.168	0.661	1.09	-0.0072
O=C1NC(=O)C2C1C=CC(C(O)C1CC=CCC1)N2Nc1ccccn1 (stereo not given)	0.0882	0.922	0.135	0.938	1.2	-0.0625	1.11	0.845 (inactive)	0.324	-0.445	0.241	1.13 (inactive)	0.869 (inactive)	0.728 (inactive)	0.861	-0.813 (inactive)	0.113	-0.0801	0.328	0.26
CCOC(=O)C1=CC[C@H]2C(=O)N(c3ccccc3)C(=O)[C@@H]12	-0.368	0.606	0.05	1.07	1.61	1.37	1.32	-0.775 (inactive)	0.743	-0.0237	1.48	0.296 (inactive)	-0.0087 (inactive)	-0.487 (inactive)	3.4	-0.981 (inactive)	0.157	0.436	1.07	0.08
COCCOC(=O)N1C(=O)[C@@]2(c3ccccc31)[C@H](C(=O)N1CCc3cc(OC)c(OC)cc3C1)[C@H]1C(=O)O[C@H](c3ccccc3)[C@H](c3ccccc3)N1[C@@H]2c1ccc(O)cc1	-0.159	0.706	-0.0303	0.647	1.28	0.832	1.26	-2.26 (inactive)	-0.0345	0.0302	1.51	-0.654 (inactive)	0.194 (inactive)	1.8 (inactive)	2.85	2.31 (inactive)	0.206	1.39	0.806	0.0383
C[C@H]1C2[C@H](Cc3ccccc3)NC(=O)[C@]23C(=O)NCC(=O)N2CCC[C@H]2C(=O)NC/C=C/CCC/C=C/C3[C@@H]2O[C@]12C (stereo not given in full)	-0.106	-0.511	-0.191	-0.261	-0.754	-0.0754	-0.125	-0.111 (inactive)	-0.653	-0.249	-1.33	0.291 (inactive)	-0.0836 (inactive)	-0.0152 (inactive)	-1.02	1.51 (inactive)	-0.18	-0.627	-0.508	-0.278
